# Hits are enriched below; roughly 9% of the tested compounds scored in any of these assays.
# BAZ2B block: blocks human BAZ2B | Potency, µM (highest dose often 114 µM), for inactives: at the highest dose activity change, negative = inhibition, most hits filed as inhibitors | 360,000 compounds, 4.4% hits | AlphaScreen BAZ2B-H3K14Ac peptide displacement | Q9UIF8; further: on the % scale 0 is the no-effect control and ±100 the full control effect; nearly all actives have a fitted effect of over 60% in size
#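 In this displacement format the biotinylated H3(5-23) peptide acetylated at Lys14 serves as ligand at 50 nM, with BAZ2B at 50 nM in PBS pH 7.4 containing 0.01% Tween-20. Donor and acceptor beads are 10 ug/mL final.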
# 12-LOX inh: ALOX12 (human) lipoxygenase inhibition | purified 12hLO, xylenol orange hydroperoxide absorbance | P18054 | AID 1671190 | 580,000 compounds, 1.1% hits | Potency, µM (doses to about 108 µM), for the others: top-dose activity change, negative = inhibition, usual class: inhibitors; further: on the % scale 0 is the no-effect control and ±100 the full control effect
#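 Purified human 12hLO at 150 nM in 25 mM Hepes, 0.01% Triton X-100, pH 7.0, preincubated 15 min at room temperature with compound. Reaction started with 40 uM arachidonic acid, 30 min at room temperature. Hydroperoxide measured by Fe-xylenol orange, 573/405 nm absorbance ratio.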
# HP1b binding inh: blocks HP1-beta chromodomain binding to methylated histone tails; P83916; AlphaScreen HP1-beta / biotin-H3K9me3 peptide binding; Potency, µM (series often up to 114 µM), for inactives: top-dose activity change, negative = inhibition, hits mostly inhibitors; 390,000 compounds, 0.56% hits; AID 540317; further: nearly all actives have a fitted effect of over 70% in size
#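 HP1-beta protein (50 nM final) preincubated 30 min at room temperature with biotinylated H3(1-18)K9me3 peptide (50 nM) in PBS pH 7.4, 0.01% Tween-20, then compound added for 30 min. AlphaScreen streptavidin donor/nickel chelate acceptor beads (10 ug/mL final), 30 min dark, luminescence read.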
# PLK1 PBD block: blocks phosphopeptide binding to human PLK1 polo-box domain; Potency, µM, for the others: max response, negative = inhibition, most hits filed as inhibitors; 360,000 compounds, 2.8% hits; Plk1 PBD binding of FITC phosphopeptide, fluorescence polarization; further: series mostly up to about 57 µM; on the % scale 0 is the no-effect control and ±100 the full control effect; nearly all actives have a fitted effect of over 65% in size
# JMJD2A Tudor inh: inhibitors of human JMJD2A Tudor domain; 390,000 compounds, 4.4% hits; Potency, µM (titrated, usually from 114 µM), without a hit: at the highest dose activity change, negative = inhibition, actives largely listed as inhibitors; O75164; AlphaScreen JMJD2A-Tudor / H3K4me3 peptide binding; AID 504339; further: on the % scale 0 is the no-effect control and ±100 the full control effect; nearly all actives have a fitted effect of over 50% in size
# G9a block: G9a (human) methyltransferase inhibition; Q96KQ7; G9a H3K9 monomethylation, AlphaScreen, 2 h; Potency, µM (doses to about 102 µM), for the others: at the highest dose activity, negative = inhibition, usual class: inhibitors; 350,000 compounds, 8.8% hits; further: on the % scale 0 is the no-effect control and ±100 the full control effect; nearly all actives have a fitted effect of over 75% in size
#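 Enzyme 20 nM + cpd, 15 min RT; add b-H3K9 pep 500 nM / SAM 20 uM; 2 h RT; anti-H3K9me1 Ab 0.5 ug/mL + SA donor / anti-rabbit acceptor beads 20 ug/mL each, 10 min; AlphaScreen read.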
# Numbers without * were called inactive; i = inactive; ? = inconclusive; · = no result shown; [ ] = remark or other dose. The call rests on the fitted dose curve; in most records, active means well fitted curve in the direction sought with a large enough effect; inconclusive means small, poorly fitted or top-dose-only effect, or another doubt; inactive means no such curve, though single readings can be large; an effect the other way counts as inactive or inconclusive. Potency means the concentration at half of the fitted maximal effect.
SMILES,BAZ2B block,12-LOX inh,HP1b binding inh,PLK1 PBD block,JMJD2A Tudor inh,G9a block
Cc1cc(NC(c2cccnc2)c2c(C)[nH]c3ccccc23)no1 (configuration not stated),6%,-4%,4%,-24%,-16%,-44%[12.7 µM]
COc1ccc(-c2cc([C@H]3[C@@H]4C=CCC[C@@]4(C)C(=O)N3Cc3ccccc3)ccc2F)cc1OC,-30%,11µM*,24%,-4%,-25%,-40%[59 µM]
O=C(CCc1nnn2c1CN(C(=O)Nc1ccccc1)CC2)N1CCOCC1,·,25%,·,·,·,·
CC(O)(c1ccccc1)c1nc(-c2csc3ccccc23)cs1 (configuration not stated),·,?,·,4%,·,·
COCCCNC(=O)C1Cc2cc(S(=O)(=O)N3CCCC3)ccc2N1C(C)=O (configuration not stated),-10%,-5%,2%,21µM*,?,18%
CC1CCN(C(=O)CSc2nnc(Cc3cccn3C)n2-c2ccc(F)cc2)CC1,-34%,9%[57.4 µM],-11%,?,?,?
COc1ccc(CSC(=S)NNc2ccccc2)cc1,·,22µM*,·,?,·,·
CCCC1(C(=O)OCC)NC(c2ccc(N(C)C)cc2)C2C(=O)N(c3ccc(F)cc3)C(=O)C21 (configuration not stated),-38%,0%,-20%,-5%,-35%,2.5µM*
O=C(Nc1ccnc(=O)[nH]1)c1sc2ccccc2c1Cl,-14%,-5%,1%,27µM*,-12%[11.4 µM],14%[12.7 µM]
Cc1cc(SCC(=O)Nc2cccc(S(=O)(=O)N3CCOCC3)c2)nc2ccccc12,-22%,40%,33%,-16%,-13%,40µM*
Cc1ccccc1CN1C(=O)C(C)Sc2ccc(-c3ccco3)cc21 (configuration not stated),·,16µM*,·,-21%,·,·
Cc1cc(C)n2c(SCc3ccc(Cl)cc3Cl)nnc2n1,-17%,?,54%,-8%,5%,?
CCOc1ccc(NC(=O)c2cnccn2)cc1,-1%,0%,22%,-1%,17%,-3%[59 µM]
Cc1ccc2c(CSc3nnc(C4CC4)n3N)cc(=O)oc2c1C,·,-15%,16%,-16%,-10%,-18%[59 µM]
Cc1ccc(C(=O)N2CCC(c3n[nH]c(=O)n3Cc3ccc(F)cc3)CC2)s1,·,8%,·,·,·,·
S=c1nccc(-c2ccc3c(c2)CCO3)[nH]1,-12%,1%,16%,?,-20%,40µM*
Cc1ccccc1-n1ccnc1SCC(=O)O,-21%,?,25%,-5%,-12%,-15%
CCN(CC)c1ccc(CC(=O)NC(C)Cc2ccccc2)cc1 (configuration not stated),?,1%,-5%,-1%,-19%,-24%[59 µM]
COc1ccc(N(C(=O)/C=C\C(=O)Nc2ccc(Cl)cc2)C(C(=O)NCc2ccco2)c2ccc(C)cc2)cc1 (configuration not stated),?,-72%,19%,·,-34%,11µM*
CCC(=O)N1CCc2cc(S(=O)(=O)CCC(=O)Nc3ccc(C(C)=O)cc3)ccc21,-10%,-14%,20%,0%,-12%,17%
CCCOc1ccc(C(=O)CCN2CCCCC2)cc1,-7%,232%,29%,13µM*,-13%,18µM*
Cc1cc(OC(=O)c2ccc(S(=O)(=O)N3CCOCC3)cc2)c([N+](=O)[O-])c(=O)[nH]1,?,-16%,36%,-13%,-16%,56µM*
O=C(O)c1cc(-c2ccc(N3CCOCC3)cc2)nn1-c1ccccc1Cl,·,-7%,31%,-24%,?,56µM*
CCNc1ccccc1CP(=O)(c1ccccc1)c1ccccc1O (configuration not stated),40µM*,i,32µM*,21µM*,50µM*,?
Cc1cc(C)c(NC(=O)COC(=O)CSc2ccc(Br)cc2C)c(C)c1,2%,9%,7%,-17%,-20%,3%[59 µM]
SMILES,BAZ2B block,12-LOX inh,HP1b binding inh,PLK1 PBD block,JMJD2A Tudor inh,G9a block
COc1ccccc1-c1cnnc(N/N=C/c2ccc(-c3cccc(Br)c3)o2)n1,-28%,-27%,16%,-4%,-34%,8%[59 µM]
COC(=O)c1ccc(CSC2=NC[C@@H]3[C@@H]4C(=O)N(C)C(=O)[C@@H]4[C@](C)(C(=O)OC)N23)cc1,·,-39%,17%,-2%,-22%,·
Cc1c(C(=O)NNS(=O)(=O)c2ccccc2)sc(=S)n1C,?,-5%,34%,-11%,8.9µM*,30%[59 µM]
O=C1/C(=C\c2ccccc2)CN(C(=O)CCN2CCCCC2)C/C1=C/c1ccccc1,·,-17%,5%,?,-24%,·
O=C(CCn1cnnn1)NC1CCCN(Cc2ccccc2F)C1 (configuration not stated),-10%,116%,17%,-6%,-3%,15%
CCCOC(=O)C1=C(C)N(C)C(=O)NC1c1cc2c(cc1[N+](=O)[O-])OCO2 (configuration not stated),?,?,-1%,?,?,10µM*
O=C(N/N=C/c1c(O)ccc2ccccc12)c1cccnc1,-12%,?,49%,25%,50µM*,22%
O=c1c2ccccc2cnn1Cc1n[nH]c(=S)n1-c1ccccc1,6%,-26%,28%,-5%,25µM*,7.9µM*
O=C(N/C(=C/c1ccc(F)cc1)C(=O)N1CCOCC1)c1ccccc1,-6%,0%,5%,-6%,-16%,·
CC(=O)Nc1ccc2sn(-c3ccccc3)c(=O)c2c1,·,1.1µM*,·,3.4µM*,·,·
O=C(N/N=C\c1c(O)ccc2ccccc12)c1cncc(Br)c1,35µM*,?,68%,35%,56µM*,16%
C#CCOCCOCCOCCNc1nc(N2CCN(C(=O)[C@H](CCCCN)n3cc(C(N)CO)nn3)CC2)nc(N2CCN(C(=O)[C@H](CCC(=O)O)n3cc(C(N)CC(C)C)nn3)CC2)n1 (some centres not stated),20µM*,·,·,·,·,?
Cc1ccc(NNC(=O)CCc2ccccc2)c(C)c1,-5%,?,29%,5%,2%,32µM*
CCCn1c(SCC(=O)NCc2ccccc2)n[nH]c1=O,3%,-6%,18%,-3%,1%,5%
Fc1ccc(C(c2nnnn2Cc2cccs2)N2CCN(C3CCCC3)CC2)cc1 (configuration not stated),?,?,16%,-12%,-5%,-25%[59 µM]
COCCn1c(SCc2ccc(Cl)cc2)nc2c1c(=O)[nH]c(=O)n2C,·,0%,2%,-1%,-4%,·
CC(=O)Nc1ccc(NC(=O)c2cc(-c3cccs3)nc3ccccc23)cc1,·,9%,·,·,·,·
CN(CCCC(=O)Nc1ccc(OC(F)F)cc1)S(=O)(=O)c1ccc(F)cc1,-7%,4%,22%,1%,1%,45µM*
C[C@H](NC(=O)OC(C)(C)C)c1nnc(SCc2c(F)cccc2Cl)o1,89µM*,-18%,45%,·,-4%,2%[59 µM]
CC(CCc1ccccc1)NC(=O)CN1CCOc2ccccc21 (configuration not stated),·,-3%[57.4 µM],40%,-5%,-33%,·
COc1ccc(/C=N/NC(=O)c2cccnc2)cc1Cn1nc([N+](=O)[O-])c(Br)c1C,-24%,-1%,·,·,·,50µM*

# Bioassay records: PubChem BioAssay, National Center for Advancing Translational Sciences (NCATS)
